Laboratory results published in PubChem BioAssay AID1434 (Sanford-Burnham Center for Chemical Genomics, 2008).
Hit rate of the full screen: of about 220,000 compounds, about 1,600 (0.73%) were called active.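 How the source made its calls: active means mean inhibition across duplicate retests at 20 µM reaching about 50% (limit read from the data); inactive means the rest, inconclusive results apart.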 The sample as a whole holds a higher share of actives than the screen did.

Target: Runt-related transcription factor 1 (Homo sapiens) + Core-binding factor subunit beta (Homo sapiens) (UniProt Q01196+Q13951)
Assay: inhibitors of RUNX1 Runt–CBFb-SMMHC binding, primary screen, biochemical, FRET, Cerulean-Runt, Venus-CBFb-SMMHC, uHTS (AID 1434);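 further: 0% = DMSO wells and 100% = wells with excess untagged CBFb-SMMHC; inhibitors lower the FRET ratio by blocking Runt binding to CBFb-SMMHC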
Conditions: Cerulean-Runt/Venus-CBFb-SMMHC FRET ratio 530/480, 1 h, at 20 µM, stronger effect = higher value

Chain of Runt-related transcription factor 1 (Homo sapiens) + Core-binding factor subunit beta (Homo sapiens) (Q01196 whole entry, looked up): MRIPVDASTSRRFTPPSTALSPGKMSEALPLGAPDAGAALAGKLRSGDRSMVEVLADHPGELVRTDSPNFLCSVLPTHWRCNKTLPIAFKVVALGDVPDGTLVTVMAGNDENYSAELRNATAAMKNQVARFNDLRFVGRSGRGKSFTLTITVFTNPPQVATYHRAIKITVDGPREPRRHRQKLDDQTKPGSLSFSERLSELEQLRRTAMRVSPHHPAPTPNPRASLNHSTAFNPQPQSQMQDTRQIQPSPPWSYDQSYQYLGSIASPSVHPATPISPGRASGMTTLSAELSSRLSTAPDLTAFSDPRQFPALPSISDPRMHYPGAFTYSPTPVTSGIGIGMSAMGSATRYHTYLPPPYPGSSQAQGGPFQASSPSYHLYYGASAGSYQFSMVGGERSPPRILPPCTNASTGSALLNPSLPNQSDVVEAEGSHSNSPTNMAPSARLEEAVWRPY
Chain of Runt-related transcription factor 1 (Homo sapiens) + Core-binding factor subunit beta (Homo sapiens) (Q13951 whole entry, looked up): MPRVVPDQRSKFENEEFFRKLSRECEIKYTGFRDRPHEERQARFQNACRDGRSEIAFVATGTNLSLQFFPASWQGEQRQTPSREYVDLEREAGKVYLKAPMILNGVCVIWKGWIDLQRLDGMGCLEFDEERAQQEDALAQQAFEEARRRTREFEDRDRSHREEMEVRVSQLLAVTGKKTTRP

| Structure (SMILES) | inhibition | inhibition (retest duplicate average) |
| --- | --- | --- |
| Fc1cc(F)c2nc(Nc3nc4c(F)cccc4s3)sc2c1 | 4.2% (inactive) |  |
| c1ccc2cc3c(NCCN4CCOCC4)ccnc3cc2c1 | 78.2% (active) | 71.5% |
| CC(=O)Cc1nsc(NC(=O)c2ccc(Cl)cc2Cl)n1 | -0.9% (inactive) |  |
| COc1ccc(/C=N/NC(=O)c2cccc(C(F)(F)F)c2)cc1 | 1.4% (inactive) |  |
| Cc1c(Cc2ccccc2)c(=O)oc2cc(OCC(N)=O)ccc12 | 2.5% (inactive) |  |
| Cc1cc(NC(C)C)n2c(nc3ccccc32)c1C#N | 31% (inactive) |  |
| COc1ccc(N2CCN(C(=O)CSc3nc4cc(OC)c(OC)cc4cc3C#N)CC2)cc1 | 9.4% (inactive) |  |
| NC(=O)c1c(Nc2nc3c(F)cccc3s2)sc2c1CCCC2 | 104% (active) | 175% |
| CN(C)NC(=O)c1csnc1-c1c(Cl)cccc1Cl | 6% (inactive) |  |
| COc1ccccc1N1N=C(c2cccs2)CC1c1ccccc1 (configuration not stated) | 48% (inactive) |  |
| O=C(CCCO)N/N=C/c1cc(Br)ccc1O | 14.5% (inactive) |  |
| Cc1nn(C)c(C)c1S(=O)(=O)N1CCC(CO)(Cc2ccc(Cl)cc2)CC1 | 2.4% (inactive) |  |
| COc1ccc(CCNC2=C(Cl)C(=O)N(Cc3ccccc3)C2=O)cc1OC | 92.2% (active) | 70.6% |
| N#CC1=C(N)Oc2c(ccc3cccnc23)C1c1ccncc1 (configuration not stated) | -1.6% (inactive) |  |
| CSc1nnc(-c2ccncc2)n1CCCN1CCCC1=O | 5.9% (inactive) |  |
| CC(C)n1c(-c2cccs2)nc2ccccc21 | 1.6% (inactive) |  |
| CCC(C)(C)n1nnnc1C(c1cccs1)N1CCN(Cc2ccccc2)CC1 (configuration not stated) | 3.1% (inactive) |  |
| O=C(C1CCCO1)N1CCN(C(=S)NC2CC2)CC1 (configuration not stated) | -0.8% (inactive) |  |
| CCC(C)(C)n1nnnc1C(c1cccs1)N1CCN(c2nc3ccccc3s2)CC1 (configuration not stated) | -1% (inactive) |  |
